For ten molecules, growth results are on record in PubChem BioAssay (NCI).

Molecules are shown by their SMILES. This is part of a sample that, as a whole, favours compounds with a hit. Of some 83,000 tested, about 20% had one in any assay.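 Single-dose data. Exposure time 48 hours. Values below 10 considered active.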 The source made the active and inactive calls.

For this experiment, the system named is SNB-19 CNS. The experiment in a line: NCI-60 one-dose screen, 48 h (100 = growth as untreated, 0 = no growth, -100 = all killed). The note with it: 10 µM unless noted.
With `COc1cc2cc(Oc3ccc(NC(=O)c4cccc(C(F)(F)F)c4)cc3)c(C)nc2cc1OCCN(C)C`, the growth was 94.2% (inactive).
Then `CCCC(=O)NC(c1cccnc1)c1cc(C(C)=O)c2cccnc2c1O` (stereo not given), with 29.5% (inactive); and `O=C(CCCCCCN1CC(=O)N2[C@@H](c3ccc(Cl)c(F)c3)c3[nH]c4ccccc4c3C[C@H]2C1=O)NO`, with 86.6% (inactive).
Then `O=C1NC(=O)/C(=C/c2ccc(OCc3cc4ccccc4nc3Cl)cc2)S1`, with 100% (inactive); and `O=C(O)c1ccc(-n2cc(CNc3ccc(F)cc3)c(-c3ccc(C(F)(F)F)cc3)n2)cc1`, with 84.3% (inactive).
With `Oc1ccc(CSc2nnc(-c3ccncc3)o2)c2cccnc12` the figure was 17.6% (inactive); with `Oc1ccc(CSc2nnc(-c3ccncc3)n2-c2ccccc2)c2cccnc12`, 12.7% (inactive).
`Oc1ccc(CSc2nnc(-c3cnccn3)n2-c2ccccc2)c2cccnc12`: the growth was 19.7% (inactive).
For `O=C(COc1ccc(/C=C2\SC(=O)NC2=O)cc1)Nc1ccc(C(=O)/C=C/c2cc3ccccc3nc2Cl)cc1`, the growth is 82% (inactive).
Then `COc1ccc(N2CCN(C(=O)CSc3ccc(-c4nc5cc(C)c(C)cc5[nH]4)cn3)CC2)cc1`, with 87.5% (inactive).
